Compound activity deposited in PubChem by National Center for Advancing Translational Sciences (NCATS).
The entries come from a sample that favours hits as a whole.
AmpC inh detg: qHTS Inhibitors of AmpC Beta-Lactamase (assay with detergent) | AID 485294, 2010 | P00811 | Potency, µM (titrated, usually from 114 µM), for inactives: at the top dose activity change, negative = inhibition, most hits filed as inhibitors | AmpC hydrolysis of nitrocefin, absorbance 480 nm, 0.01% Triton | 0.041% of 370,000 active;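 also: potency is read from the fitted curve at half-maximal effect; 0% = no-compound wells and -100% = no-enzyme wells; nearly all actives have a fitted effect of over 25% in size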
Target sequence (P00811 whole entry, looked up): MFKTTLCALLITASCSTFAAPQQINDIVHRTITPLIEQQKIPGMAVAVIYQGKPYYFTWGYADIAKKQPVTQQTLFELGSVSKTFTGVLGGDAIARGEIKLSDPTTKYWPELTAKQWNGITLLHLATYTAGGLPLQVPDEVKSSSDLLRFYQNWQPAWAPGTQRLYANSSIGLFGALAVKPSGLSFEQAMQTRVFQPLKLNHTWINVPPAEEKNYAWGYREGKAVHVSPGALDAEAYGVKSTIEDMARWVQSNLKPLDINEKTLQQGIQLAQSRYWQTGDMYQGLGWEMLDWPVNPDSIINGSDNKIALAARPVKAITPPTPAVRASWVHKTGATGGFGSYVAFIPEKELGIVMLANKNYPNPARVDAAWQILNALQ
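AmpC (5.3 nM in the dispensed reagent) in 20 mM phosphate pH 7.0 with 0.01% (detergent screen) or 0.0001% Triton X-100 was preincubated with compounds for 15 min at room temperature. Nitrocefin was then added from an 800 uM solution, and hydrolysis was followed at 480 nm.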
CHX counter: Cycloheximide Counterscreen for Small Molecule Inhibitors of Shiga Toxin. cell reporter, cycloheximide protein synthesis inhibition counterscreen. max response, %. 12% of 300,000 active; in the data active = max response mostly above about 13%, no sharp cut-off; inactive = mostly below about 14%; also: read at 38.3 µM for the half of the compounds with a filed dose; 0% is about no effect
Shiga toxin inh: A qHTS for Small Molecule Inhibitors of Shiga Toxin | AID 2315, 2010 | 9.2% of 290,000 active | inhibition, % at 38.7 µM | Vero cells, Shiga toxin protein synthesis inhibition reporter; in the data active = inhibition mostly above about 28%, no sharp cut-off; inactive = mostly below about 43%; also: 0% is about no effect
AmpC no deterg: qHTS Inhibitors of AmpC Beta-Lactamase (assay without detergent). P00811. AmpC nitrocefin hydrolysis, absorbance 480 nm, 0.0001% Triton. Potency, µM (top dose mostly 57.1 µM), for the others: at the top dose activity change, negative = inhibition, hits mostly inhibitors. 0.52% of 330,000 active. AID 485341, 2010;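 also: potency is read from the fitted curve at half-maximal effect; plate controls were no compound for no effect and no enzyme for full effect; nearly all actives have a fitted effect of over 20% in size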
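20 mM phosphate pH 7.0 + 0.01% (detergent screen) or 0.0001% Triton X-100; 5.3 nM AmpC reagent; cpd preinc 15 min RT; nitrocefin (800 uM stock) to start; A480 q20 s × 4 min; Activity was normalised to no-enzyme and no-compound control wells.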
NS1 inh: qHTS Assay for Inhibitors of Influenza NS1 Protein Function; Potency, µM (doses to about 46.1 µM), without a hit: at the highest dose activity, positive = more growth; 0.4% of 270,000 active; AID 2326, 2010; calls by dose curve; also: potency is read from the fitted curve at half-maximal effect; actives are rising curves; nearly all actives have a fitted effect of over 50% in size
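A cell-based growth assay was used: compounds that relieve NS1-induced slow growth of budding yeast raise OD600. Assay medium was yeast nitrogen base with ammonium sulphate and -URA supplement, pH 6.0, with 2% galactose.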
* hit, by the source's call. Unless noted, calls follow the shape of the dose curve; as a rule, active = well fitted curve in the direction sought with a large enough effect; inconclusive = small, poorly fitted or top-dose-only effect, or another doubt; inactive = no such curve, though single readings can be large; an effect the other way counts as inactive or inconclusive.

Results for Cc1nc2nc(-c3ccc(F)cc3)cn2nc1C ?
AmpC inh detg: 8%; CHX counter: 32*; Shiga toxin inh: 31; AmpC no deterg: -10%; NS1 inh: -1%

What do the screens show for `N#Cc1c(C(F)(F)F)cc(-c2cccs2)nc1SCC(=O)Nc1ccccc1F`?
AmpC inh detg: 0%

Results for O=C(NCC(c1ccco1)N1CCN(c2ccccc2F)CC1)OCc1ccccc1 (stereo unspecified) ?
AmpC inh detg: 0%; CHX counter: 21*; Shiga toxin inh: 28; AmpC no deterg: -1%; NS1 inh: -53%

Results for CN(CC(=O)Nc1ccccc1C(F)(F)F)C(=O)COc1cccnc1[N+](=O)[O-] ?
AmpC inh detg: 0%; CHX counter: 2; Shiga toxin inh: -11; AmpC no deterg: -12%; NS1 inh: 1%

How did Cc1cc(NC(=O)c2ccc3c(c2)C(=O)N(C(C)(C)C)C3=O)no1 do in these assays?
AmpC inh detg: 2%; CHX counter: 21*; Shiga toxin inh: 34; AmpC no deterg: -4%

What do the screens show for `Cc1ccc(C(=O)c2sc3nc4c(cc3c2N)CCC4)cc1`?
AmpC inh detg: -18%; CHX counter: 47*; Shiga toxin inh: active; AmpC no deterg: -16%; NS1 inh: -6%

Results for CCCCN1CC(COCc2ccccc2)Oc2ccccc2S1(=O)=O (stereo unspecified) ?
AmpC no deterg: -32%

What do the screens show for `COc1cc(/C=N/NC(=Nc2ccc(C)cc2)c2nc3ccccc3s2)ccc1O`?
AmpC inh detg: -5%; CHX counter: 42*; Shiga toxin inh: 100*; AmpC no deterg: 4%; NS1 inh: -5%

What do the screens show for `CCOc1ccc(NC(=O)CNc2cccc(S(=O)(=O)N3CCCCCC3)c2)cc1OCC`?
AmpC no deterg: 3%

Results for CCc1cccc(-n2c(=O)c3cccnc3n2CC(=O)Nc2c(C)cc(C)cc2C)c1 ?
AmpC inh detg: 3%

What do the screens show for `COc1cccc2oc(-c3ccccc3)cc(=O)c12`?
CHX counter: 29*; Shiga toxin inh: 33*

Results for CCOc1ncccc1C(=O)Nc1ccc(F)c(F)c1 ?
AmpC inh detg: 2%; CHX counter: 5; Shiga toxin inh: 18; AmpC no deterg: -2%; NS1 inh: -9%

Results for O=C(Nc1cccc([N+](=O)[O-])c1)c1[nH]ncc1Cl ?
AmpC inh detg: -6%; CHX counter: 62*; Shiga toxin inh: 97*; AmpC no deterg: -17%; NS1 inh: -31%

How did CCCOc1ccccc1NC(=O)c1ccc(N)cc1 do in these assays?
AmpC inh detg: 2%; CHX counter: -1; Shiga toxin inh: -14; AmpC no deterg: -12%; NS1 inh: -16%

What do the screens show for `CC(/C=C/c1ccco1)=N/NC(=O)c1ccc(C)nc1`?
AmpC inh detg: 7%; CHX counter: 7; Shiga toxin inh: 11; AmpC no deterg: -16%; NS1 inh: -5%

How did Cc1ccccc1N(C)C(=O)C1CCCN(c2ncnc3c2nc2n3CCCCC2)C1 (stereo unspecified) do in these assays?
AmpC inh detg: 3%; CHX counter: 9; Shiga toxin inh: -2; AmpC no deterg: 98%; NS1 inh: -9%

Results for Cc1cc(C)c(OCCCCNCc2ccccc2)c(Cl)c1 ?
AmpC inh detg: -10%; CHX counter: -4; Shiga toxin inh: -6; AmpC no deterg: 5%; NS1 inh: -24%

What do the screens show for `CCSc1ccc(-c2nn(-c3ccccc3)cc2/C=C(/C#N)C(=O)NC)cc1`?
AmpC inh detg: inconclusive; CHX counter: -4; Shiga toxin inh: -4; AmpC no deterg: -33%; NS1 inh: 2%

What do the screens show for `COc1cc(Cl)ccc1OCc1cc(C(=O)N(C)Cc2nnc(C)o2)no1`?
AmpC inh detg: 1%; CHX counter: 35*; Shiga toxin inh: 17; AmpC no deterg: 62%; NS1 inh: 12%
